Holding throughout (experiment): PBM; 200 nM protein, PBS
Holding throughout (conditions): dsDNA, one strand shown

The target in test [1] is HOXB9 (Homo sapiens, UniProt P17482 171-250, T197M).
Test [2] has as its target HOXA4 (Homo sapiens, UniProt Q00056 201-287, W262R).
Test [3] concerns the target HOXC9 (Homo sapiens, UniProt P31274 178-260, K195R).
Test [4] deals with T1, VENTX (Homo sapiens, UniProt O95231 78-163).
T1 sequence: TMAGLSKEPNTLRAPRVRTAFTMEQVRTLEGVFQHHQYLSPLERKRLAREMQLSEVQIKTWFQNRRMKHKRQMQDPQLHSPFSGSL

Test [5] addresses HOXA7 (Homo sapiens, UniProt P31268 116-202).
Test [6] deals with HOXC10 (Homo sapiens, UniProt Q9NYD6 254-340).
The target of test [7] is HOXB6 (Homo sapiens, UniProt P17509 132-218, K202E).
The target of test [8] is HOXB9 (Homo sapiens, UniProt P17482 171-250).
For test [9], the target named is HOXC9 (Homo sapiens, UniProt P31274 178-260).
In test [10] the target is HOXC9 (Homo sapiens, UniProt P31274 178-260, R193K).
Test [11] has as its target HOXA4 (Homo sapiens, UniProt Q00056 201-287).
The target of test [12] is HOXC10 (Homo sapiens, UniProt Q9NYD6 254-340, K271E).
In test [13] the target is VAX1 (Homo sapiens, UniProt Q5SQQ9 86-172).
Test [14] concerns the target HOXB9 (Homo sapiens, UniProt P17482 171-250, R186Q).
Test [15] deals with HOXC9 (Homo sapiens, UniProt P31274 178-260, R222W).
In test [16] the target is T2, PAX4 (Homo sapiens, UniProt O43316 9-242, R227W).
T2 sequence: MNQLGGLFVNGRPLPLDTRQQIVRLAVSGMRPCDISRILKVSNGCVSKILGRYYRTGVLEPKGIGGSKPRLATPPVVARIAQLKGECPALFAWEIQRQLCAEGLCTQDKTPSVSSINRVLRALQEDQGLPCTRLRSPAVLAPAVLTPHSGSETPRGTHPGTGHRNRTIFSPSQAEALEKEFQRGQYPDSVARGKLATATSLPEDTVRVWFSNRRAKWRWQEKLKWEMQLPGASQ

The target in test [17] is HOXA2 (Homo sapiens, UniProt O43364 129-215, Y150S).
The target in test [18] is HOXA7 (Homo sapiens, UniProt P31268 116-202, W177C).
Test [19] has as its target HOXA2 (Homo sapiens, UniProt O43364 129-215).
The target of test [20] is HOXB6 (Homo sapiens, UniProt P17509 132-218).

The text below walks through data of article PMC11006913.

Sequence of HOXB9 (Homo sapiens, UniProt P17482 171-250, T197M) (P17482 171-250 T197M): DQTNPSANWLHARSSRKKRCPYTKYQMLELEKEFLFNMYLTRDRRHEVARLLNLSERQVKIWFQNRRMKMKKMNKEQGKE
Sequence of HOXA2 (Homo sapiens, UniProt O43364 129-215) (O43364 129-215): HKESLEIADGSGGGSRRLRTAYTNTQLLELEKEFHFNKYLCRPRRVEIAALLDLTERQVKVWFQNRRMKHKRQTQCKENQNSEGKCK
Sequence of HOXC9 (Homo sapiens, UniProt P31274 178-260, K195R) (P31274 178-260 K195R): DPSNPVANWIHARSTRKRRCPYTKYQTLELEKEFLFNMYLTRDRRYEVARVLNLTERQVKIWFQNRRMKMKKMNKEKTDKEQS
Sequence of HOXC9 (Homo sapiens, UniProt P31274 178-260, R193K) (P31274 178-260 R193K): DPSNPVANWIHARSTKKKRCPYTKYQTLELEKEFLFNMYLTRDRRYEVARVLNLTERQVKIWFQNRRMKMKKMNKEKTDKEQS
Sequence of HOXB9 (Homo sapiens, UniProt P17482 171-250, R186Q) (P17482 171-250 R186Q): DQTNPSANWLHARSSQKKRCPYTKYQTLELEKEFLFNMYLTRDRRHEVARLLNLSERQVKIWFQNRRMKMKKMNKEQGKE
Sequence of HOXC9 (Homo sapiens, UniProt P31274 178-260, R222W) (P31274 178-260 R222W): as the sequence (P31274 178-260 R193K) above, with K16R, R45W counted along it
Sequence of HOXB6 (Homo sapiens, UniProt P17509 132-218, K202E) (P17509 132-218 K202E): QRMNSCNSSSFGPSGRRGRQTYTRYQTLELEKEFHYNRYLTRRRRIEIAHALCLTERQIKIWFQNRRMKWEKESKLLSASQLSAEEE
Sequence of HOXC9 (Homo sapiens, UniProt P31274 178-260) (P31274 178-260): as the sequence (P31274 178-260 R193K) above, with K16R counted along it
Sequence of VAX1 (Q5SQQ9 86-172): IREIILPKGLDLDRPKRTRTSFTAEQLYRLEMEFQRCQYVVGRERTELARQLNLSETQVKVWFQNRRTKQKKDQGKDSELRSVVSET
Sequence of HOXA4 (Homo sapiens, UniProt Q00056 201-287, W262R) (Q00056 201-287 W262R): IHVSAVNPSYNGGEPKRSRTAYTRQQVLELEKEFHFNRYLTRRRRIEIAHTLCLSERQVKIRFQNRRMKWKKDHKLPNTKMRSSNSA
Sequence of HOXB6 (Homo sapiens, UniProt P17509 132-218) (P17509 132-218): as the sequence (P17509 132-218 K202E) above, with E71K counted along it
Sequence of HOXA4 (Homo sapiens, UniProt Q00056 201-287) (Q00056 201-287): as the sequence (Q00056 201-287 W262R) above, with R62W counted along it
Sequence of HOXA7 (Homo sapiens, UniProt P31268 116-202, W177C) (P31268 116-202 W177C): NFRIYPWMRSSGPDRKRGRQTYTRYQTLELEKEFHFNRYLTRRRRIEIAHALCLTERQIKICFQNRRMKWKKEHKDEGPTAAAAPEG
Sequence of HOXC10 (Homo sapiens, UniProt Q9NYD6 254-340, K271E) (Q9NYD6 254-340 K271E): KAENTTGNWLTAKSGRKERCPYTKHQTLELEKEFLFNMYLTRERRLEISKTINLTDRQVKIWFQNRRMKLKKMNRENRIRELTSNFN
Sequence of HOXA2 (Homo sapiens, UniProt O43364 129-215, Y150S) (O43364 129-215 Y150S): as the sequence (O43364 129-215) above, with Y22S counted along it
Sequence of HOXC10 (Homo sapiens, UniProt Q9NYD6 254-340) (Q9NYD6 254-340): as the sequence (Q9NYD6 254-340 K271E) above, with E18K counted along it
Sequence of HOXA7 (Homo sapiens, UniProt P31268 116-202) (P31268 116-202): as the sequence (P31268 116-202 W177C) above, with C62W counted along it
Sequence of HOXB9 (Homo sapiens, UniProt P17482 171-250) (P17482 171-250): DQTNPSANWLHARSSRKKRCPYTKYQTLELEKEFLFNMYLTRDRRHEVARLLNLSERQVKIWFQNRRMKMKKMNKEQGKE

For the sequence ATAATTAT, the binding signal in test [1] was 10.4 upbm affinity estimate (log intensity, higher = more binding, comparable within an allelic series); in test [2], 10.9 upbm affinity estimate (log intensity, higher = more binding, comparable within an allelic series); in [3] it was 12.9 upbm affinity estimate (log intensity, higher = more binding, comparable within an allelic series); in [4], 12.3 upbm affinity estimate (log intensity, higher = more binding, comparable within an allelic series); in test [5], 12 upbm affinity estimate (log intensity, higher = more binding, comparable within an allelic series); in test [6], 12.3 upbm affinity estimate (log intensity, higher = more binding, comparable within an allelic series). In addition, the binding signal in test [7] was 10.3 upbm affinity estimate (log intensity, higher = more binding, comparable within an allelic series); in test [8], 12 upbm affinity estimate (log intensity, higher = more binding, comparable within an allelic series); in [9], 12.9 upbm affinity estimate (log intensity, higher = more binding, comparable within an allelic series); in test [10] it was 12.8 upbm affinity estimate (log intensity, higher = more binding, comparable within an allelic series); in test [11], 14.3 upbm affinity estimate (log intensity, higher = more binding, comparable within an allelic series); in test [12], 12.1 upbm affinity estimate (log intensity, higher = more binding, comparable within an allelic series). Further, the binding signal in [13] was 13.2 upbm affinity estimate (log intensity, higher = more binding, comparable within an allelic series); in [14], 11.7 upbm affinity estimate (log intensity, higher = more binding, comparable within an allelic series); in [15] it was 11.2 upbm affinity estimate (log intensity, higher = more binding, comparable within an allelic series); in [16] it was 11.3 upbm affinity estimate (log intensity, higher = more binding, comparable within an allelic series); in test [17], 10.9 upbm affinity estimate (log intensity, higher = more binding, comparable within an allelic series); in test [18], 9.06 upbm affinity estimate (log intensity, higher = more binding, comparable within an allelic series). Also, the binding signal in [19] is 13.1 upbm affinity estimate (log intensity, higher = more binding, comparable within an allelic series); in [20], 12.4 upbm affinity estimate (log intensity, higher = more binding, comparable within an allelic series).
Take ATTAATTG: the binding signal in test [1] was 10.3 upbm affinity estimate (log intensity, higher = more binding, comparable within an allelic series); in [2], 10.7 upbm affinity estimate (log intensity, higher = more binding, comparable within an allelic series); in test [3] it was 12.8 upbm affinity estimate (log intensity, higher = more binding, comparable within an allelic series); in [4] it was 12.8 upbm affinity estimate (log intensity, higher = more binding, comparable within an allelic series); in [5], 12 upbm affinity estimate (log intensity, higher = more binding, comparable within an allelic series); in test [6] it was 12.2 upbm affinity estimate (log intensity, higher = more binding, comparable within an allelic series). The binding signal in test [7] is 10.1 upbm affinity estimate (log intensity, higher = more binding, comparable within an allelic series); in [8], 12.2 upbm affinity estimate (log intensity, higher = more binding, comparable within an allelic series); in [9], 12.9 upbm affinity estimate (log intensity, higher = more binding, comparable within an allelic series); in test [10], 12.7 upbm affinity estimate (log intensity, higher = more binding, comparable within an allelic series); in [11], 14 upbm affinity estimate (log intensity, higher = more binding, comparable within an allelic series); in test [12] it was 12.2 upbm affinity estimate (log intensity, higher = more binding, comparable within an allelic series). For the same sequence, the binding signal in test [13] is 13.2 upbm affinity estimate (log intensity, higher = more binding, comparable within an allelic series); in test [14] it was 11.8 upbm affinity estimate (log intensity, higher = more binding, comparable within an allelic series); in test [15], 11.2 upbm affinity estimate (log intensity, higher = more binding, comparable within an allelic series); in test [16], 11 upbm affinity estimate (log intensity, higher = more binding, comparable within an allelic series); in test [17], 11 upbm affinity estimate (log intensity, higher = more binding, comparable within an allelic series); in test [18] it was 8.87 upbm affinity estimate (log intensity, higher = more binding, comparable within an allelic series). Moreover, the binding signal in test [19] is 12.6 upbm affinity estimate (log intensity, higher = more binding, comparable within an allelic series); in test [20], 12.3 upbm affinity estimate (log intensity, higher = more binding, comparable within an allelic series).
CTTAATTA: the binding signal in test [1] is 10.2 upbm affinity estimate (log intensity, higher = more binding, comparable within an allelic series); in [2] it was 11 upbm affinity estimate (log intensity, higher = more binding, comparable within an allelic series); in [3] it was 12.7 upbm affinity estimate (log intensity, higher = more binding, comparable within an allelic series); in test [4] it was 12.9 upbm affinity estimate (log intensity, higher = more binding, comparable within an allelic series); in [5], 12.1 upbm affinity estimate (log intensity, higher = more binding, comparable within an allelic series); in [6] it was 12.2 upbm affinity estimate (log intensity, higher = more binding, comparable within an allelic series). Besides, the binding signal in test [7] is 10.3 upbm affinity estimate (log intensity, higher = more binding, comparable within an allelic series); in test [8] it was 11.8 upbm affinity estimate (log intensity, higher = more binding, comparable within an allelic series); in test [9] it was 12.6 upbm affinity estimate (log intensity, higher = more binding, comparable within an allelic series); in test [10], 12.6 upbm affinity estimate (log intensity, higher = more binding, comparable within an allelic series); in [11], 14.3 upbm affinity estimate (log intensity, higher = more binding, comparable within an allelic series); in [12], 12.2 upbm affinity estimate (log intensity, higher = more binding, comparable within an allelic series). Moreover, the binding signal was 13.8 upbm affinity estimate (log intensity, higher = more binding, comparable within an allelic series) in test [13]; 11.5 upbm affinity estimate (log intensity, higher = more binding, comparable within an allelic series) in test [14]; 11.1 upbm affinity estimate (log intensity, higher = more binding, comparable within an allelic series) in test [15]; 11.3 upbm affinity estimate (log intensity, higher = more binding, comparable within an allelic series) in test [16]; 11 upbm affinity estimate (log intensity, higher = more binding, comparable within an allelic series) in test [17]; 8.96 upbm affinity estimate (log intensity, higher = more binding, comparable within an allelic series) in test [18]. Also, the binding signal in test [19] was 13.1 upbm affinity estimate (log intensity, higher = more binding, comparable within an allelic series); in test [20], 12.5 upbm affinity estimate (log intensity, higher = more binding, comparable within an allelic series).
